The list is not random: actives were taken first. Their share in the collection is about 1.6%.
KCNQ2 enhance = potentiators of rat KCNQ2 potassium channel | B-score at 10 µM | AID 2239, 2010 | 310,000 tested, 0.54% active | Potassium voltage-gated channel subfamily KQT member 2 (Rattus norvegicus), O88943 | CHO-K1 KCNQ2, FluxOR thallium flux fluorescence; active compounds read high;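 active = fluorescence ratio B-score at least 3 SD of library B-scores, with initial fluorescence B-score within 3 of them, cut at about 5.3 in these data; same plate scores as AID 2156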;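 also: B-score of peak minus minimum over baseline fluorescence ratio after K+ and Tl+ stimulus; positive B-score means potentiation of KCNQ2 with more thallium influx and brighter signal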
KCNQ2 inh = rat KCNQ2 potassium channel inhibitors, primary screen, cell-based, CHO-K1, FluxOR thallium flux, B-score; Potassium voltage-gated channel subfamily KQT member 2 (Rattus norvegicus), O88943; 20 min; active compounds read low; B-score at 10 µM; 310,000 tested, 1.1% active; AID 2156, 2009;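 active = fluorescence ratio B-score at most minus 3 library SDs, with starting brightness B-score within 2 library SDs, cut at about -5.5 in these data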
Kir21 conf inh = mouse Kir2.1 channel blockers, retest, confirmation, cell-based, FluxOR thallium flux, duplicate. shares compounds with KCNQ2 enhance. Kir2.1-expressing cells, FluxOR thallium flux fluorescence; active compounds read low. Tl flux remaining, % of negative control (active compounds read low), % at 10 µM. 2,300 tested, 41% active. AID 2032, 2009;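 active = Primary-screen hit whose thallium flux fell at least 3 control SD below untreated wells in both duplicates, with normal baseline fluorescence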
HEK293 ctr = alters thallium flux in parental HEK293 cells, Kir2.1 counter-screen. shares compounds with KCNQ2 enhance. FluxOR thallium flux fluorescence; 0% = unstimulated blank wells. FluxOR signal as % of negative control (100 = no effect), % at 10 µM. 2,300 tested, 19% active. AID 2105;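 active = dye signal at least 3 control SD above or below untreated wells in both duplicates, raw fluorescence within 3, either direction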;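 also: percent is based on the flux ratio of peak minus minimum fluorescence over baseline F0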
CHO-K1 ctr = nonspecific thallium flux increase in parental CHO-K1, confirmation, counter-screen for KCNQ2 potentiator project, cell-based, FluxOR thallium flux, duplicate | 1,200 tested, 43% active | AID 2282, 2010 | parental CHO-K1 cells, FluxOR thallium flux fluorescence; zero = vehicle mean+3SD, 100% = vehicle-minus-blank window | shares compounds with KCNQ2 enhance | activity increase over 3SD of controls, % at 10 µM;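 active = signal rise of at least 3 SD above the untreated control mean, in both duplicate wells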;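 also: counter screen of KCNQ2 potentiator hits so any rise reflects channel-independent effects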
KCNQ1 pot spec = human KCNQ1 channel potentiation off-target, confirmation, selectivity assay for KCNQ2 potentiator project, cell-based, CHO, FluxOR thallium flux; shares compounds with KCNQ2 enhance; activation over 3SD threshold, % at 10 µM; AID 2283, 2010; 1,200 tested, 28% active; CHO KCNQ1 stable, FluxOR thallium flux fluorescence; beyond 3SD, as % of vehicle-control signal;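 active = fluorescence ratio rise of at least 3 SD of vehicle wells above their mean, in both replicate wells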
KCNQ2 pot conf = rat KCNQ2 channel potentiators, confirmation, cell-based, CHO, FluxOR thallium flux, duplicate; AID 2287, 2010; shares compounds with KCNQ2 enhance; potentiation, less the hit threshold, % at 10 µM; CHO-KCNQ2 cells, FluxOR thallium flux fluorescence; 1,200 tested, 68% active;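 active = fluorescence ratio rising 3 SD or more over the vehicle control mean in both replicates, plus primary screen hit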;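 also: peak minus minimum thallium fluorescence divided by baseline after K/Tl stimulus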
Kir21 spec = mouse Kir2.1 channel activation off-target, confirmation, selectivity assay for KCNQ2 potentiator project, cell-based, HEK293, FluxOR thallium flux; shares compounds with KCNQ2 enhance; HEK293 Kir2.1, FluxOR thallium flux fluorescence; activity over 3SD threshold, % at 10 µM; 1,200 tested, 2% active; AID 2345, 2010;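 active = fluorescence ratio rise of at least 3 SD above the vehicle-control mean, seen in both replicates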
KCNQ2 W236L MoA = potentiators of retigabine-insensitive KCNQ2 W236L, mechanism study for KCNQ2 potentiator project, cell-based, rat KCNQ2 W236L, CHO, automated patch clamp | shares compounds with KCNQ2 enhance | current increase over 3SD of negative controls (%), active compounds read high, % at 25 µM | automated patch clamp current | 940 tested, 10% active;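 active = current increase at least 3 SD of the untreated controls above them in both duplicate recordings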
Target sequence (O88943 whole entry W236L, looked up): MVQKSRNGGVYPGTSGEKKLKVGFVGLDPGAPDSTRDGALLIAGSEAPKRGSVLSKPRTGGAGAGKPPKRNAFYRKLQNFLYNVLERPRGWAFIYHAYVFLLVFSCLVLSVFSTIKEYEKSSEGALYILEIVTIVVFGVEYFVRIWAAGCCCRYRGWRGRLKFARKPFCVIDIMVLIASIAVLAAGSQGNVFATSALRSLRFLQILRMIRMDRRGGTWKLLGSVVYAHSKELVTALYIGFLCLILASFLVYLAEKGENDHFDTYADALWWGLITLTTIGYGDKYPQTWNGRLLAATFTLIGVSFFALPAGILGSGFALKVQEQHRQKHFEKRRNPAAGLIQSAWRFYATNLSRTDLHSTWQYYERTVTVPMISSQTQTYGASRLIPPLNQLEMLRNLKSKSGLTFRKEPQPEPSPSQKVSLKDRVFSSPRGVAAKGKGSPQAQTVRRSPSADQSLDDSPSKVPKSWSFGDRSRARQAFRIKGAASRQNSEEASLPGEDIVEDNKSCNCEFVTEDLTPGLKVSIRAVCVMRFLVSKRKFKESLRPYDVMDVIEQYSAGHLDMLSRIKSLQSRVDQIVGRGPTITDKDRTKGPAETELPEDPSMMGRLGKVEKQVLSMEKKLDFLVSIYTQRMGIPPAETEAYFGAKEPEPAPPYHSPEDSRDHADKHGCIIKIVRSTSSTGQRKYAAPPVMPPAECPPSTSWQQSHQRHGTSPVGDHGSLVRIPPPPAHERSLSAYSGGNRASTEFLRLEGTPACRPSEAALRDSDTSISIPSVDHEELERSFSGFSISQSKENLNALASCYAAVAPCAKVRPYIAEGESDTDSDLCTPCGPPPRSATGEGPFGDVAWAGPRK
Numbers stand for hits.

Screening Cc1cc(C)c(NC(=O)C2CSCCS2)c(C)c1 (stereo not given) returned KCNQ2 enhance 6.5, KCNQ2 inh inactive, Kir21 conf inh inactive, HEK293 ctr inactive, CHO-K1 ctr 23, KCNQ1 pot spec 15, KCNQ2 pot conf inactive, Kir21 spec inactive and KCNQ2 W236L MoA inactive.
CCc1cc2ccc(C)c(C)c2nc1SCC(=O)Nc1cc(C)on1 was read as KCNQ2 enhance inactive and KCNQ2 inh inactive.
Screening COc1ccccc1-c1nnc(SCC(=O)NC2CCS(=O)(=O)C2)n1N (stereo not given) returned KCNQ2 enhance inactive and KCNQ2 inh inactive.
For O=C(O)c1c2c(nc3ccccc13)/C(=C/c1ccccc1[N+](=O)[O-])CCC2 the results were KCNQ2 inh inactive.
Screening COc1ccccc1-c1c(C)oc2cc(OC(=O)c3ccco3)ccc2c1=O returned KCNQ2 enhance inactive, KCNQ2 inh inactive, Kir21 conf inh 70% and HEK293 ctr inactive.
COc1ccc(C(=O)NNC(=O)C(=O)Nc2cccc3ccccc23)cc1 was read as KCNQ2 enhance 10, KCNQ2 inh inactive, Kir21 conf inh inactive, HEK293 ctr 156%, CHO-K1 ctr 2.3, KCNQ1 pot spec inactive, KCNQ2 pot conf inactive, Kir21 spec inactive and KCNQ2 W236L MoA inactive.
Cc1cc(C(=O)CCC(=O)N2CCN(S(=O)(=O)c3cccs3)CC2)c(C)s1 was read as KCNQ2 enhance inactive and KCNQ2 inh inactive.
Screening CCOC(=O)c1ccc(NC(=O)C(C)NS(=O)(=O)c2ccc(OC)cc2)cc1 (stereo not given) returned KCNQ2 enhance 5.81, KCNQ2 inh inactive, Kir21 conf inh inactive, HEK293 ctr inactive, CHO-K1 ctr 33.6, KCNQ1 pot spec inactive, KCNQ2 pot conf inactive and Kir21 spec inactive.
CCOc1ccc(Cl)cc1CNCCCSc1nc(C)cc(C)n1 was read as KCNQ2 enhance inactive, KCNQ2 inh inactive, Kir21 conf inh 52% and HEK293 ctr inactive.
For CN1CCN(CCNC(=O)Cn2c(=O)c3cccn3c3ccc(F)cc32)CC1 the results were KCNQ2 enhance inactive and KCNQ2 inh inactive.
For CCn1c(SCC(=O)NC(C)c2ccccc2)nc2ccccc21 (stereo not given) the results were KCNQ2 inh inactive.
`COc1ccc(OC(C)C(=O)NCCC2=CCCCC2)cc1` (stereo not given) gave KCNQ2 inh inactive, Kir21 conf inh 48.0% and HEK293 ctr inactive.
For COc1cc(-c2nc3cnccn3c2Nc2ccccc2)ccc1O the results were KCNQ2 enhance inactive and KCNQ2 inh inactive.
COc1cccc(CC2CC(=O)N(c3ccc4c(C)cc(=O)oc4c3)C2=O)c1 (stereo not given) was read as KCNQ2 inh inactive.
Screening CCOc1ccc(NC(=O)CN(C)C(=O)c2cn(-c3ccccc3)nc2-c2cccs2)cc1OCC returned KCNQ2 inh inactive.
For C/C(=N\NC(=O)COc1ccccc1-c1ccccc1)c1ccccn1 the results were KCNQ2 inh inactive.
Screening CC(C)C1Cc2c(sc(NC(=S)NC(=O)c3ccccc3)c2C#N)CO1 (stereo not given) returned KCNQ2 enhance inactive and KCNQ2 inh inactive.
Screening Cc1nn(-c2ccccc2)c2c1C(c1ccc([N+](=O)[O-])cc1)N1C(=N2)C(=O)Nc2ccccc21 (stereo not given) returned KCNQ2 enhance inactive and KCNQ2 inh inactive.
`N/C(=N\OC(=O)COc1ccc(Br)cc1)c1ccncc1` gave KCNQ2 enhance inactive and KCNQ2 inh inactive.
COc1cccc(NC(=O)Nc2cccs2)c1 was read as KCNQ2 enhance inactive and KCNQ2 inh inactive.
Screening CCCC(c1nnnn1CS(=O)(=O)c1ccc(C)cc1)N1CCN(CC)CC1 (stereo not given) returned KCNQ2 enhance 5.5, KCNQ2 inh inactive, Kir21 conf inh inactive, HEK293 ctr inactive, CHO-K1 ctr 32, KCNQ1 pot spec inactive, KCNQ2 pot conf 0.3, Kir21 spec inactive and KCNQ2 W236L MoA inactive.
`COc1cccc(CNc2ccc3[nH]c(=O)[nH]c3c2)c1OCc1ccc(F)cc1` gave KCNQ2 enhance inactive and KCNQ2 inh inactive.
Screening Cc1cc(C(F)(F)F)nc(SCC(=O)Nc2ccccc2)n1 returned KCNQ2 enhance inactive and KCNQ2 inh inactive.
For Oc1ccccc1OCc1nc2ccccc2s1 the results were KCNQ2 inh inactive.
For CC(=O)Oc1cc2c3c(c1)/C(=C1/SC(=S)NC1=O)C(=O)N3C(C)(C)C=C2C the results were KCNQ2 enhance 6.8, KCNQ2 inh inactive, Kir21 conf inh inactive, HEK293 ctr inactive, CHO-K1 ctr inactive, KCNQ1 pot spec 12, KCNQ2 pot conf inactive and Kir21 spec inactive.
`C(=N\Nc1nc2ccccc2s1)/c1ccccn1` gave KCNQ2 enhance 11, KCNQ2 inh inactive, Kir21 conf inh inactive, HEK293 ctr inactive, CHO-K1 ctr inactive, KCNQ1 pot spec inactive, KCNQ2 pot conf 44, Kir21 spec inactive and KCNQ2 W236L MoA inactive.
For CCN(c1ccccc1)S(=O)(=O)c1ccc(F)cc1 the results were KCNQ2 inh inactive, Kir21 conf inh 54% and HEK293 ctr inactive.
Cc1cc(N2CCCCC2)nc(NCc2ccccc2)n1 was read as KCNQ2 enhance inactive, KCNQ2 inh inactive, Kir21 conf inh 48% and HEK293 ctr inactive.
